From PubChem BioAssay (NCI)
This is part of a sample that, as a whole, favours compounds with a hit. Of some 83,000 tested, about 20% had one in any assay.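 In brief: 96-well plates, 48 h treatment, single concentration, percent growth endpoint.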 Calls of active or inactive are those of the source. The calls were made as follows: active = growth percent below 10; inactive = the rest.

system: LOX IMVI melanoma; assay: NCI-60 one-dose screen, 48 h (100 = growth as untreated, 0 = no growth, -100 = all killed); details: 10 µM unless noted

Row | Compound | growth
1 | NC(N)=Nc1ccc(Oc2cccc(Nc3cccc(C(F)(F)F)c3)c2)cn1 | -90.3% (active)
2 | O=C(CSc1nc2ccccc2c(=O)n1-c1ccccc1)Nc1cccc(C(=O)/C=C/c2ccccc2)c1 | 86.1% (inactive)
3 | COc1ccc(/C(N)=N/C(N)=N/c2nc3ccccc3s2)cc1 | 22.8% (inactive)
4 | Cc1cccc(/C=C/C(=O)Nc2ncc(Cc3cccc(C)c3)s2)c1 | 23.3% (inactive)
5 | COc1c(N2CC3CCCNC3C2)c(F)cc2c(=O)c(C(=O)N/N=C/c3ccc(Br)cc3)cn(C3CC3)c12 (configuration not stated) | -73.5% (active)
6 | O=C(c1ccc(O)cc1)[C@@H]1CN[C@@]2(C(=O)Nc3ccccc32)[C@H]1c1ccc(F)cc1 | 110% (inactive)
7 | Nc1nc(Nc2ccccc2SSc2ccccc2Nc2nc(N)nc(-c3ccc4ccccc4c3)n2)nc(-c2ccc3ccccc3c2)n1 | -70.7% (active)
